According to PubChem BioAssay (Tox21):
Active and inactive are the calls of the source. Where a call stands in place of a potency, no number is given. The call rests on the fitted dose curve; in most records, active means well fitted cell-killing curve with a large enough effect in the repeat runs; inconclusive means weak or mixed curves, or effect the other way; inactive means flat fitted curve, though single readings scatter.

Assay: qHTS assay to identify small molecule HDAC inhibitors - cell viability counter screen (AID 1259365); further: nearly all actives have a fitted effect of over 50% in size
Details: HCT-116 viability, CellTiter-Glo ATP luminescence, 2 h; series mostly up to 92.4 µM
Source text: U.S. Tox21 Program National Center for Advancing Translational Sciences [NCATS] NIH Chemical Genomics Center [NCGC] U.S. Environmental Protection Agency [EPA] National Institutes of Environmental Health Sciences [NIEHS] National Toxicology Program [NTP] U.S. Food and Drug Administration [FDA] Tox21 Assay Overview: Histone deacetylases (HDACs) are a group of epigenetic enzymes that regulate gene expression by histone deacetylation. HDACs are capable of introducing epigenetic modifications and such aberrations contribute to the onset and progression of several human diseases, thus making HDACs a popular therapeutic target. For identifying endogenous class I/II HDAC inhibitors a homogenous, luminogenic HDAC I/II cell based assay was used to measure the relative activity of class I and II HDACs from cells. Wild type HCT-116 cells were used to screen Tox21 compound libraries for identifying class I/II HDAC inhibitors.
Tox21 Assay Protocol Summary: HCT-116 cells were dispensed at 1,500 per well in 5uL of culture medium into white solid bottom 1536-well plates (Greiner Bio-One, Monroe, NC) using a Multidrop Combi (Thermo Scientific, Waltham, MA) dispenser. The assay plates were incubated at 37 C and 5% CO2 for an overnight, and then 23nL of compounds dissolved in DMSO and positive control were transferred using a Pintool station (Wako, San Diego, CA). The assay plates were incubated at 37C and 5% CO2 for 2hr. After compound treatment, 4uL of CellTiter-Glo reagent (Promega Corporation, Madison, WI) was added to each well of the assay plates using Flying Reagent Dispenser (FRD, Aurora Discovery, San Diego, CA) and incubated the assay plates at room temperature for 30min. The luminescence signal was quantified using a ViewLux plate reader (Perkin Elmer, Shelton, CT).
Potency means the concentration at half of the fitted maximal effect.

SMILES | Potency
O=C(O)CCCCCCCCCCCBr | inactive
C/C=C(/C(=C/C)c1ccc(O)cc1)c1ccc(O)cc1 | inactive
NC(=O)c1ccncc1 | inactive
CCCCCCNC(=O)n1cc(F)c(=O)[nH]c1=O | inactive
CN1C(=O)N(c2ccccc2Br)Cc2cnc(Nc3ccc4c(c3)OCC(CO)O4)nc21 (stereo not given) | inactive
N#CCc1ccc(Cl)cc1Cl | inactive
CC(=O)N/N=C/c1ccc([N+](=O)[O-])o1 | inactive
O=C(CCCN1CC=C(n2c(=O)[nH]c3ccccc32)CC1)c1ccc(F)cc1 | inactive
COc1ccccc1N1CCN(CCCCNC(=O)c2ccc(-c3ccc(C(C)=O)cc3)cc2)CC1 | inactive
C=Cc1ccc(S(=O)(=O)O)cc1 | inactive
Cc1cc2c(OCC(CNC(C)(C)C)OC(=O)c3ccccc3)cccc2[nH]1 (stereo not given) | inactive
CC(CN(C)C)C(C)(O)Cc1ccc(Cl)cc1 (stereo not given) | inactive
Nc1nc2ccc([N+](=O)[O-])cc2s1 | inactive
C[C@@H](O[C@H]1OCCN(Cc2n[nH]c(=O)[nH]2)[C@H]1c1ccc(F)cc1)c1cc(C(F)(F)F)cc(C(F)(F)F)c1 | inactive
Cc1cc(O)c(C)c(C)c1O | inactive
CCOC(=O)[C@H](CCc1ccccc1)N[C@@H](C)C(=O)N(CC(=O)O)C1Cc2ccccc2C1 | inactive
C=C/C(C)=C/C/C=C(\C)CCC=C(C)C | inactive
Cc1cc(C)c(N)cc1C | inactive
O=C1Cc2cc(Cl)ccc2N1 | inactive
CCCCN(CCN(CCCC)C(=O)N1CCOCC1)C(=O)N1CCOCC1 | inactive

SMILES | Potency
O=C1c2ccccc2C(=O)N1CCc1noc(-c2ccc(CN3CCCCCC3)s2)n1 | inactive
CCC(OCCCOC)OC(C)=O (stereo not given) | inactive
C1C[C@@H]2[C@H]3CC[C@H](C3)[C@@H]2C1 | inactive
O=[N+]([O-])c1cc(C2CCCCC2)c(O)c([N+](=O)[O-])c1 | inactive
C[C@]1(Cn2ccnn2)[C@H](C(=O)O)N2C(=O)C[C@H]2S1(=O)=O | inactive
NCCNCCO | inactive
C[C@@H]1CN(CCCn2c3ccccc3c3ccccc32)C[C@H](C)N1 | inactive
Nc1nnc(-c2ccc([N+](=O)[O-])o2)o1 | inactive
CC1(C)[C@@H](OC(=O)CCC(=O)O)CC[C@]2(C)[C@H]3C(=O)C=C4[C@@H]5C[C@@](C)(C(=O)O)CC[C@]5(C)CC[C@@]4(C)[C@]3(C)CC[C@@H]12 | inactive
Cc1ccc2c(Br)cc(Br)c(O)c2n1 | inactive
O=C(/C=C/c1ccccc1)OCCc1ccccc1 | inactive
O=C(Nc1cccc2c(=O)cc(-c3nn[nH]n3)oc12)c1ccc(OCCCCc2ccccc2)cc1 | inactive
CCOC(=O)c1ccc(C#Cc2ccc3c(c2)C(C)(C)CCS3)nc1 | inactive
CC(=O)OCCN(CCOC(C)=O)c1ccc(N=Nc2ccc([N+](=O)[O-])cc2C#N)cc1 | 24.3 µM (active)
O=[N+]([O-])c1ccc(O/N=C/c2cc(Br)c(O)c(Br)c2)c([N+](=O)[O-])c1 | inactive
Cc1ccccc1N=C(N)Nc1ccccc1C | inactive
O=C=Nc1cccc(C(F)(F)F)c1 | inactive
CCOC(C)=O | inactive
CC=C(Cl)Cl | inactive
O[C@@H]1CO[C@H]2[C@@H]1OC[C@@H]2O | inactive
